# Only some compounds are listed: those with a hit (about 4.6% of all), similar ones and a draw of the others.
# tim10-1 inh – tim10-1 yeast growth inhibition; S. cerevisiae tim10-1 ts strain growth, BacTiter-Glo, 24 h; inhibition, % at 20 µM; hit rate 2.2% among 330,000;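 active means inhibition of at least 40%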;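 further: mutant grown at 25 °C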
# tim23-1 inh – tim23-1 yeast growth inhibition; S. cerevisiae tim23-1 growth, BacTiter-Glo luminescence, 24 h; inhibition, % at 20 µM; hit rate 1.3% among 330,000; AID 463212;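 active means growth inhibition of the mutant yeast at or above 50%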;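 further: temperature-sensitive mutant grown at 25 °C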
# SKKanGAS inh – inhibitors of SKKanGAS S. pyogenes growth in kanamycin (SK-promoter or general growth effect) | BacTiter-Glo, 6 h | inhibition, % at 7.5 µM | hit rate 1.3% among 300,000 | AID 1662;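 active means mean replicate score, as percent of positive control median, at least 50; inconclusive means mean below 50 but one replicate at or above 50; inactive means mean and every replicate below 50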;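 further: strain carries kanamycin resistance gene driven by streptokinase promoter and grows in 40 µg/ml kanamycin; loss of luminescence reflects streptokinase promoter inhibition or plain growth inhibition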
# NALP3 yeast inh – inhibitors of NALP3 inflammasome in yeast. hit rate 0.39% among 330,000. AID 2825. Yeast reconstituted NLRP3/ASC/caspase-1, beta-gal luminescence, 24 h. inhibition, % at 10 µM;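 active means inhibition of 50% or more; inactive means inhibition below 50%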
# TIM10 inh – TIM10 yeast growth inhibition; S. cerevisiae TIM10 strain growth, BacTiter-Glo luminescence, 24 h; inhibition, % at 10 µM; hit rate 1.4% among 330,000;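 active means inhibition of 40% or more at the single tested concentration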;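 further: wild-type TIM10 isogenic control strain grown at permissive 25 °C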
# Hits are given with their value; – = inactive; ? = inconclusive; · = no result shown.
SMILES,tim10-1 inh,tim23-1 inh,SKKanGAS inh,NALP3 yeast inh,TIM10 inh
C=C(C)c1cccc(C(C)(C)NC(=O)N2CCC(C(N)=O)CC2)c1,–,–,–,–,–
COc1ccc(C(=O)NC(=S)NNC(=O)c2ccc(NC(C)=O)cc2)cc1Br,–,–,70,–,–
Cc1cc(C(=O)Nc2ccccc2C(=O)O)ccc1NC(=O)COc1cccc(C)c1C,–,–,54,–,–
COc1ccc2nc(N3C(=O)CC(Cc4cc(C)cc(C)c4)C3=O)sc2c1 (configuration not stated),–,–,–,–,–
O=C(O)CCCCCN1C(=O)/C(=C\c2cn(-c3ccccc3)nc2-c2cccs2)SC1=S,–,–,90.7,–,–
COc1ccc(N2C(N)=NC(N)=NC2(C)C)cc1,·,·,73,·,·
Cc1ccc(/C(O)=C2\C(=O)C(=O)N(C)C2c2cccc([N+](=O)[O-])c2)cc1 (configuration not stated),–,–,–,–,–
c1ccc(-c2c3ccccc3nc3[nH]c4ccccc4c23)cc1,–,–,96,–,–
CC(CNC(=O)CN1C(=O)NC2(CCOc3ccccc32)C1=O)c1ccccc1 (configuration not stated),–,–,·,–,–
CCOCCCn1c(=S)[nH]c2cc(C(=O)NCCc3ccccc3)ccc2c1=O,–,–,–,–,–
Cc1nc2scc(C)n2c(=O)c1S(=O)(=O)Nc1ccc(N2CCOCC2)c(Cl)c1,–,–,–,–,–
N#Cc1ccc(OCC(=O)Nc2ccc(S(=O)(=O)N3CCOCC3)cc2)cc1,–,–,·,–,–
CCN(c1ccccc1)S(=O)(=O)c1ccc(C(=O)Nc2nnc(C3CC3)o2)cc1,–,–,77.7,–,–
O=C(Cn1nc2ccccc2n1)N/N=C/c1cc([N+](=O)[O-])ccc1O,–,–,104,–,–
Cc1nnc(SCC2=C(C(=O)O)N3C(=O)C(NC(=O)Cn4nc(C(F)F)c(Cl)c4C)C3SC2)s1 (configuration not stated),–,–,96,–,–
O=C(Nc1ccccc1C(=O)N/N=C/c1ccco1)c1ccc(Cl)cc1,–,–,–,–,–
O=C(Nc1cccc([N+](=O)[O-])c1)c1cc2ccccc2cc1O,–,–,73.6,–,–
Oc1c(C(Nc2ccccn2)c2cccnc2)cc(Cl)c2cccnc12 (configuration not stated),–,–,95,–,–
Cc1nn(C(=O)c2cccnc2)c(C)c1Sc1ccc(Br)cc1,–,–,63,–,–
CC(C)(C)c1ccc(Oc2cccc(C3CC(=O)C(C4NCCc5ccccc54)C(=O)C3n3cncn3)c2)cc1 (configuration not stated),–,–,96.4,–,–
Cc1[nH]c2ccccc2c1/C=N/Nc1ccc([N+](=O)[O-])cc1S(=O)(=O)Nc1ccc(Cl)cc1,–,–,101.9,–,–
Cc1nn(C(C)C(=O)N2CCCCC2)c(=O)c2c1sc1ccccc12 (configuration not stated),–,–,–,–,–
COc1ccccc1NC(=S)N(Cc1ccccc1)Cc1ccccn1,–,–,–,–,–
O=C1c2ccccc2C(=O)c2c1ccc1c(=O)n(-c3ccccc3)[nH]c21,–,–,–,–,–
COc1ccc2oc(C(=O)Nc3nc4ccccc4[nH]3)c(C)c2c1,–,–,78,–,–
SMILES,tim10-1 inh,tim23-1 inh,SKKanGAS inh,NALP3 yeast inh,TIM10 inh
CCN1/C(=C\c2ccc3cc(C)ccc3[n+]2CC)Sc2cc(C)c(C)cc21,·,·,70.8,·,·
O=C(CCN1C(=O)/C(=C\c2ccccc2)SC1=S)NNC(=O)c1ccccc1O,–,–,51,–,–
Oc1cccc2ccc(/C=C/c3c(F)cccc3Cl)nc12,–,–,74,–,–
C[C@H](NC(=O)c1nc[nH]c1C(=O)N[C@@H](Cc1ccccc1)C(=O)OC(C)(C)C)c1ccccc1,–,–,54,–,–
O=C(COC(=O)CNC(=O)c1ccco1)Nc1ncc(Cl)cc1Cl,–,–,·,–,–
CC1=NN(c2ccccc2)C(=O)/C1=C/N(C)C,–,–,–,–,–
Cc1oc(-c2cc(Cl)cc(Cl)c2)cc1C(=O)NCCc1ccccc1,–,–,51,–,–
CC(C)C(=O)Nc1ccc2c(c1)nc(CCN1CCN(c3ccccn3)CC1)n2C,–,–,–,–,–
COc1ccc(-n2sc3c(c2=S)-c2cc(OC)ccc2NC3(C)C)cc1,–,–,–,–,–
CCOC(=O)c1ccc(NC(=S)Nc2cccc(N)n2)cc1,–,–,58,–,–
CCOC(=O)c1sc2nc(N3CCOCC3)c3c(c2c1N)CCC3,–,–,–,–,–
c1ccc2nc3c(nc2c1)[nH]c1ccccc13,–,–,–,–,–
C=CCNC(=O)c1ccccc1NC(=O)C1COc2ccccc2O1 (configuration not stated),–,–,–,–,–
Oc1c(N=NC(=S)Nc2ccccc2F)c2ccccc2n1Cc1ccccc1F,–,–,79.0,–,–
COc1cc(/C=N/Nc2ncnc3sc4c(c23)CCC4)ccc1O,·,·,70,·,·
CN(C)CCN(C(=O)c1ccc2ccccc2c1)c1nc2ccc(F)cc2s1,–,–,–,–,–
Cn1nnc(-c2ccc(OCc3ccccc3F)cc2)n1,–,–,53,–,–
O=C(Cc1ccccc1)NC(NC(=S)Nc1cc(Cl)ccc1Cl)C(Cl)(Cl)Cl (configuration not stated),–,–,–,–,–
COc1ccc(-c2nc(-c3ccc4c(c3)OCO4)[nH]c2-c2ccc(OC)cc2)cc1,–,–,55,–,–
CCOC(=O)c1nn(-c2ccccc2C)c(=O)cc1OCC(=O)N1CCN(c2ccccc2)CC1,–,–,–,–,–
O=C(Nc1nccs1)c1cn(-c2ccccc2)nc1-c1ccncc1,–,–,–,–,–
CN(C)CCCN(C(=O)c1cc(-c2cccs2)nc2ccccc12)c1nc2c(F)cccc2s1,–,–,–,–,–
Fc1ccc(CSc2ncnc3sc4c(c23)CCCC4)cc1,–,–,77.5,–,–
S=c1[nH]c(-c2ccccc2)cn1/N=C/c1cccc2ccccc12,–,–,57,–,–
